{
  "source": "PubChem BioAssay (EPA / NIEHS)",
  "note": "The source holds several records for some structures; these can differ, active in one and inactive in another. Active and inactive are the calls of the source. How the source made its calls: active means hit-call score of the fitted dose curve at least 0.9, where 1 is the maximum; inactive means score below 0.9.",
  "data": [
    {"assay": "ATG_GRE_CIS: Attagene CIS-FACTORIAL HepG2 Assay for human Glucocorticoid Response Elements (GRE) (AID 2282947)", "details": "HepG2 GRE cis-reporter, Attagene multiplex mRNA; actives raise or lower the signal", "protocol": "ATG_CIS is a cell-based, multiplexed-readout assay that uses HepG2, a human liver cell line, with measurements taken at 24 hours after chemical dosing in a 24-well plate.ATG_GRE_CIS is one of 52 assay component(s) measured or calculated from the ATG_CIS assay. It is designed to make measurements of mRNA induction, a form of inducible reporter, as detected with fluorescence intensity signals by Reverse transcription polymerase chain reaction (RT-PCR) and Capillary electrophoresis technology.Data from the assay component ATG_GRE_CIS was analyzed into 1 assay endpoint. This assay endpoint, ATG_GRE_CIS, was analyzed with bidirectional fitting relative to DMSO as the negative control and baseline of activity. Using a type of inducible reporter, measures of mRNA for gain or loss-of-signal activity can be used to understand the reporter gene at the transcription factor-level as they relate to the gene NR3C1. Furthermore, this assay endpoint can be referred to as a primary readout, because this assay has produced multiple assay endpoints where this one serves a reporter gene function. To generalize the intended target to other relatable targets, this assay endpoint is annotated to the nuclear receptor intended target family, where the subfamily is steroidal.\nHuman liver HepG2 cells are transiently transfected with multiple reporter transcription units (MRTUs) in 6-well plates using FuGene 6 reagent (Roche; 3 ml FuGene/1 mg DNA). The MRTU constructs are regulated by a cis-regulating element (promoter). […] A major difference between the CIS and TRANS system is that in CIS activities of endogenous TFs are measured, whereas the TRANS assay evaluates changes in activities of exogenous, chimeric NR-Gal4 proteins. […] At the end of 24 hour incubation, total RNA was isolated using TriZol reagent (Invitrogen). The isolated RNA is then reverse-transcribed using oligo(dT) primer and Mo-MLV reverse transcriptase (Invitrogen) with DNAse I (Ambion) treatment for 30 min. The one-tenth of the produced cDNA was amplified by PCR using Taq DNA polymerase (Invitrogen) and two reporter sequence-specific primers. The PCR products were fluorescently labeled by primer extension with 6-arboxyfluorescein (6-FAM) 5'-labeled reporter sequence-specific primer (2 min at 95 C, 20 s at 68 C and 10 min at 72 C) and these products were digested with 5U of HpaI (New England Biolabs) for 2h at 37 C. The fragments were purified using Qiaquick PCR columns (Qiagen), analyzed on an ABI 3130xL genetic analyzer (Applied Biosystems) with peak positions identified by using a set of X-rhodamine (ROX)-labeled MapMarker1000 molecular weight standards (BioVentures). The raw capillary electrophoresis data was processed using Attagraph software (Attagene).", "values": [
      {"compound": "CC(=[OH+])/C=C(/C)[O-].CC(=[OH+])/C=C(/C)[O-].CC(=[OH+])/C=C(/C)[O-].[Fe]", "outcome": "inactive"},
      {"compound": "O=C1C2(Cl)C3(Cl)C4(Cl)C(Cl)(Cl)C5(Cl)C3(Cl)C1(Cl)C5(Cl)C24Cl", "note": "(stereo not given)", "outcome": "inactive", "AC50": "5.27 µM (active)"},
      {"compound": "C1CCC(NC2CCCCC2)CC1", "outcome": "inactive"},
      {"compound": "COC[C@H](C)N(C(=O)CCl)c1c(C)csc1C", "outcome": "inactive"},
      {"compound": "COc1ccccc1OC", "outcome": "inactive"},
      {"compound": "CCCCC(CC)CO[N+](=O)[O-]", "note": "(stereo not given)", "outcome": "inactive"},
      {"compound": "O=C(OC1CCCCC1)c1ccccc1C(=O)OC1CCCCC1", "outcome": "inactive"},
      {"compound": "O=Cc1cccc(Oc2ccccc2)c1", "outcome": "inactive"},
      {"compound": "O=C1CCCN1", "outcome": "inactive"},
      {"compound": "CCOC(=O)/C=C(C)/C=C/C[C@@H](C)CCCC(C)C", "AC50": "74.7 µM (active)"},
      {"compound": "ClC1=C(Cl)[C@]2(Cl)[C@H]3[C@H]([C@H]4C=C[C@H]3C4)[C@@]1(Cl)C2(Cl)Cl", "outcome": "inactive"},
      {"compound": "Cn1sc(Cl)cc1=O", "outcome": "inactive"},
      {"compound": "CC(C)(c1ccc(OCC2CO2)cc1)c1ccc(OCC2CO2)cc1", "note": "(stereo not given)", "outcome": "inactive"},
      {"compound": "C[C@@H](Oc1ccc(Cl)cc1Cl)C(=O)O", "outcome": "inactive"},
      {"compound": "CN(C)N=O", "outcome": "inactive"},
      {"compound": "CC(Br)C(=O)O", "note": "(stereo not given)", "outcome": "inactive"},
      {"compound": "CCOP(=S)(OCC)SCSP(=S)(OCC)OCC", "outcome": "inactive"},
      {"compound": "COP(=O)(OC)OC", "outcome": "inactive"},
      {"compound": "Nc1ccc(-c2ccc(N)c(Cl)c2)cc1Cl", "outcome": "inactive"},
      {"compound": "COS(=O)(=O)c1ccc(C)cc1", "outcome": "inactive"},
      {"compound": "O=[N+]([O-])c1ccc2c3c(cccc13)CC2", "outcome": "inactive"},
      {"compound": "ClC1(Cl)C2(Cl)C3(Cl)C4(Cl)C(Cl)(Cl)C5(Cl)C3(Cl)C1(Cl)C5(Cl)C24Cl", "note": "(stereo not given)", "outcome": "inactive"},
      {"compound": "CCSC(C)CC1CC(=O)C(C(CC)=NOC/C=C/Cl)=C(O)C1", "note": "(stereo not given)", "outcome": "inactive"},
      {"compound": "CC(C#N)CCC#N", "note": "(stereo not given)", "outcome": "inactive"},
      {"compound": "Clc1ccc(C2(Cn3cncn3)CC(Br)CO2)c(Cl)c1", "note": "(stereo not given)", "outcome": "inactive"},
      {"compound": "Nc1ccc(N=Nc2ccc(-c3ccc(N=Nc4c(S(=O)(=O)O)cc5cc(S(=O)(=O)O)c(N=Nc6ccccc6)c(O)c5c4N)cc3)cc2)c(N)c1", "outcome": "inactive"},
      {"compound": "CCOP(=S)(OCC)Oc1nc(Cl)c(Cl)cc1Cl", "outcome": "inactive"},
      {"compound": "Nc1ccc(Cl)cc1C(=O)c1ccccc1", "outcome": "inactive"},
      {"compound": "N#CCc1ccc(Cl)cc1", "outcome": "inactive"},
      {"compound": "CCc1ccccc1C", "outcome": "inactive"},
      {"compound": "CCCCOCCOC(C)=O", "outcome": "inactive"},
      {"compound": "O=C(Nc1ccc2[nH]ccc2c1)c1cc2cc(F)ccc2n1Cc1cccc(F)c1", "AC50": "17.6 µM (active)"},
      {"compound": "CC(=O)[O][Hg][c]1ccccc1", "AC50": "3.71 µM (active)"},
      {"compound": "CNC", "outcome": "inactive"},
      {"compound": "CCC[CH2][Sn]([CH2]CCC)([CH2]CCC)[O]C(=O)c1ccccc1", "outcome": "inactive"},
      {"compound": "CCOP(=S)(OCC)SCCS(=O)(=O)CC", "outcome": "inactive"},
      {"compound": "ClC1=C(Cl)[C@]2(Cl)[C@@H]3[C@@H](Cl)[C@@H](Cl)C[C@@H]3[C@@]1(Cl)C2(Cl)Cl", "outcome": "inactive"},
      {"compound": "C=CC#N", "outcome": "inactive"},
      {"compound": "C=CC(=O)N(C)C", "outcome": "inactive"}
    ]}
  ]
}
